Compound activity deposited in PubChem BioAssay by National Center for Advancing Translational Sciences (NCATS).
FUS yeast rescue – qHTS for Suppressors of FUS Proteinopathy: Primary screen using FUS-linked yeast assay; S. cerevisiae FUS-expressing, growth rescue, OD600, 24 h; Potency, µM (series often up to 76.6 µM), most hits filed as activators; 0.24% of 390,000 active; AID 1347120, 2019;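 note: plate controls were DMSO vehicle for no effect and reference control for full effect; nearly all actives have a fitted effect of over 55% in size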
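Quantitative HTS measuring growth restoration of FUS-toxic yeast. Galactose-induced cells (OD 0.005) were exposed 24hr at 30C to compounds at several concentrations, then absorbance at 600 nm was recorded.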
aSyn yeast inh – qHTS of alpha-syn Inhibitors; Yeast expressing alpha-synuclein, growth rescue, BacTiter-Glo, 24 h; Potency, µM (highest dose often 46.1 µM), for inactives: top-dose growth rescue (activation), usual class: activators; 0.14% of 370,000 active; note: % of control where 0% means no effect; nearly all actives have a fitted effect of over 65% in size
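Readout is rescue of growth in alpha-synuclein-expressing yeast, so inhibitors of toxicity appear as activators. Growth after 24 hr at 30 deg C in galactose medium is quantified by luminescence.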
Abeta yeast res – qHTS for compounds that reverse cellular toxicity of Amyloid beta (A-beta) peptide in yeast: Primary Screen. 0.063% of 410,000 active. yeast expressing A-beta42, growth rescue, OD600, 48 h; response scale: 0% DMSO, 100% iron-clioquinol control. Potency, µM (highest dose often 46.1 µM), hits mostly activators. AID 1347071, 2019; note: nearly all actives have a fitted effect of over 55% in size
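Growth rescue measured by 600 nm absorbance after 48 h yeast culture at 30 C with compound. Values normalized between DMSO and an equimolar ferric chloride plus clioquinol control.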
TDP-43 yeast inh – qHTS of TDP-43 Inhibitors; TDP-43 expressing yeast growth rescue, BacTiter-Glo, 24 h; Potency, µM (top dose mostly 46.1 µM), inactives show at the highest dose growth rescue (activation), hits mostly activators; 1.8% of 410,000 active; AID 652104, 2013; note: % of control where 0% means no effect; nearly all actives have a fitted effect of over 50% in size
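Galactose-induced TDP-43 yeast, OD600=0.02, compound pinned; 24 hr, 30 deg C; BacTiter-Glo luminescence for growth. Inhibitors of TDP-43 toxicity read as activators.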
An asterisk follows results filed as active; i = inactive; ? = inconclusive; nt = no result given; [ ] = remark or other dose. Rows were chosen to be rich in hits. Some 2.1% of all compounds tested hit in one or more screens of this group. Calls come from the whole dose curve; as a rule, active = well fitted curve in the direction sought with a large enough effect; inconclusive = small, poorly fitted or top-dose-only effect, or another doubt; inactive = no such curve, though single readings can be large; an effect the other way counts as inactive or inconclusive. Potency is the fitted concentration of half-maximal effect.

SMILES	FUS yeast rescue	aSyn yeast inh	Abeta yeast res	TDP-43 yeast inh
COC(=O)[C@@]12CCCCN1[C@H](c1ccc(-c3ccc4c(c3)OCO4)c(OC)c1)[C@@H]1C(=O)N(C)C(=O)[C@@H]12	11µM*	15%	i	13µM*
COc1ccc(OC)c(CNS(=O)(=O)c2ccc(-c3coc(C)n3)cc2)c1	i	0%	i	24%
Clc1ccc(-c2nnc(C3CC3)o2)cc1	i	8%	i	7%
Cc1cccc(C)c1N1C(=O)c2cccc([N+](=O)[O-])c2C1=O	nt	2%	i	?
O=c1[nH][nH]c2c1[C@H](c1ccc(F)cc1)O[C@H](CCC(F)(F)F)C2	i	?	i	20µM*
O=C(OC1CCCCC1)c1ccc(NC(=O)c2ccco2)cc1	i	-26%	i[9.22 µM]	35µM*
CCn1c(=O)cc(OCC(=O)N2CCN(c3ccc(OC)cc3)CC2)c2ccccc21	i	nt	i	5%
COc1cc(C(C)=O)ccc1OCC(=O)c1cc(C)n(C2CC2)c1C	i	5%	i	25µM*
O=CNc1ccc2c(c1)Cc1cc([N+](=O)[O-])ccc1-2	i	15%	i	22µM*
CSc1nc(Nc2ccc(C)cc2)c(C#N)c(-c2ccccc2)n1	i	nt	i	4%
COc1ccc2cc([S+]([O-])Cc3ncc(C)c(OC)c3C)nc2c1	nt	-88%	nt	nt
CC(C)(C)OC(=O)N1CCC(c2c(C(=O)NC3CCN(Cc4ccccc4)CC3)cnn2-c2ccc(F)cc2F)CC1	i	nt	i	-3%
COc1ccc2c(c1)c1c(c(=O)n(-c3ccccc3C)c(=O)n1CC(N)=O)n2C	i	nt	i	12%
CCn1c2ccccc2c2cc(/C=C(/C#N)C(N)=S)ccc21	nt	1%	i	32µM*
C(=Nc1cnc2ccccc2c1)c1ccnc2ccccc12	nt	1%	nt	nt
COc1cccc(OC)c1C(=O)Nc1cccc(-c2cn3ccsc3n2)c1	i	nt	i	9%
c1ccc2nccnc2c1	nt	-14%	nt	nt
COCCCNc1nc2ccccc2nc1NS(=O)(=O)c1cccc(C)c1	i	-5%	i	14µM*
O=C(Nc1ccc([N+](=O)[O-])cc1Cl)c1cc(Cl)cc(Cl)c1O	nt	-63%	nt	nt
COc1cccc(/C=C/C(=O)c2cccc([N+](=O)[O-])c2)c1OC	i	-1%	i	11µM*
COC(=O)[C@@]12CCCN1[C@H](c1ccc(-c3ccc4c(c3)OCO4)c(OC)c1)[C@H]1C(=O)N(C)C(=O)[C@H]12	?	0%	i	16%
COc1cccc(C(=O)Nc2cccc(-c3cn4ccsc4n3)c2)c1OC	i	nt	i	13µM*
C#CCOCCOCCOCCNc1nc(N2CCN(C(=O)CCCCCCCCCCNC(=O)[C@@H](CCSC)n3cc(CCO)nn3)CC2)nc(N2CCN(C(=O)CCCCCCCCCCNC(=O)[C@H](CCSC)n3cc(CCO)nn3)CC2)n1	?	-5%	i	-9%
COc1ccc(Br)cc1C(=O)Nc1cccc(NC(=O)c2ccco2)c1	nt	0%	i	8.9µM*
CCOc1ccc(-c2c(C)nn3c(C)c(C(=O)NCc4cccc(OC)c4)cnc23)cc1OCC	i	nt	i	21%
SMILES	FUS yeast rescue	aSyn yeast inh	Abeta yeast res	TDP-43 yeast inh
Cc1ccc(C(=O)NNC(=S)NC(=O)c2ccc(Cl)cc2Cl)cc1	i	1.1µM*	i	?
Clc1cccc(Nc2ncnc3c2nc2n3CCCCC2)c1	i	nt	i	16µM*
COc1cc(OC)c(NC(=O)C(NS(=O)(=O)c2cccc3nsnc23)c2ccccc2)cc1Cl (stereo not drawn)	22µM*	nt	i	7%
Cc1ccc(N2C(=O)C(Cl)=C(N3CCOCC3)C2=O)c(C)c1	i	-2%	i	20µM*
COc1ccc(/C=N/n2c(SC)nnc2-c2ccccc2)cc1C	i	4%	i	16µM*
Cc1cc(OC(=O)c2ccc(C(C)(C)C)cc2)c([N+](=O)[O-])c(=O)[nH]1	i	9%	i	16µM*
Cc1ccc(-n2nc3c(N4CCCC(C(=O)NCCc5ccccc5)C4)nnc(C)c3c2C)cc1 (stereo not drawn)	i	nt	i	5%
c1ccc(Oc2ncnc3sccc23)cc1	i	-1%	i	11µM*
Cc1cccc(-c2nc3c4ccccc4nc(N4CCN(c5cccc(Cl)c5)CC4)n3n2)c1	i	nt	i	?
CCCCC(=O)OC1=C(C(=O)c2ccccc2)N(CC)S(=O)(=O)c2ccccc21	i	nt	i	16µM*
Cc1nnc(NC(=O)c2nc(SCc3ccccc3F)ncc2Cl)s1	?	nt	i	16µM*
Clc1ccc(-c2nc3c4ccccc4ccn3c2Cc2cccc(Cl)c2)cc1	i	9%	i	6%
N#Cc1ccccc1COC(=O)CCC(=O)c1cccs1	i	-6%[1.84 µM]	i	22%
COC(=O)C1CN(Cc2ccccc2)CCS(=O)(=O)N1Cc1ccccc1F (stereo not drawn)	i	nt	nt	nt
Cc1cccc(Cn2c(Cc3ccccc3)nc3ccccc32)c1	i	-2%	i	?
COc1ccc(C(=S)N2CCN(C)CC2)cc1Br	i	2%	i	5%
Cc1csc2ncc(C(=O)NCc3ccccc3Cl)c(=O)n12	i	-1%	i	22µM*
Cc1nn(-c2ccccc2)c2c1N(CCCC(=O)NCc1ccc(N(C)C)cc1)C(=O)CS2	i	nt	i	16%
COc1ccc(CCNC(=O)c2c(C)nn(-c3ccc(F)cc3)c2-n2cccc2)cc1OC	i	?	i	20%
COc1ccc(-n2c(SCC(=O)N3CCCCC3)nc(O)cc2=O)cc1	32µM*	3%	i	-3%
CCOc1ccc(NC(=O)N2CCOc3ccccc32)cc1	i	nt	i	11µM*
CC1CCC/C(=C\Nc2ccc3c(c2)OCO3)C1=O (stereo not drawn)	16µM*	-4%	i	-10%
COc1coc(C(O)CN)cc1=O (stereo not drawn)	i	1%	i	0%[0.397 µM]
O=C(Nc1ccccc1C(F)(F)F)OC1CCC12CCC(c1ccccc1)CC2 (stereo not drawn)	i	nt	nt	nt
O=C(c1cc(-c2cccs2)on1)N1CCN(c2ccccc2)CC1	i	8%	i	11µM*
CCN(CC)S(=O)(=O)c1ccc(N2CCOCC2)c(NC(=O)c2ccc(F)cc2)c1	i	2%	i	?
S=C(Nc1cccc(Br)c1)c1ccccc1	i	-11%	?	13µM*
Cc1cccc(OCCCN2C(=O)C(=O)c3cc(C)ccc32)c1	i	0%	i	14µM*
